SMILES strings stand for the structures. Values joined by “and” are separate entries in the source; they are usually repeats but may differ in a detail not shown here. Identical values can stand only once. About 79,000 compounds went through this panel and 15% of them were active in at least one assay; those are over-represented in the sample as a whole. Active and inactive are the calls of the source. Cut-off read from the data, not from the text of the source: active = growth inhibition above about 70%; inactive = the rest.

This passage reports growth inhibition results from PubChem BioAssay (NCI).

A short description of the test: NCI Yeast Anticancer Drug Screen. Data for the cln2 rad14 strain (AID 165).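 Note: 0% = growth equal to vehicle treated cultures.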 The conditions noted are these: S. cerevisiae cln2 rad14 strain, hits give high values; at 50.0 µM unless noted. As to the method:
Growth inhibition of yeast strains with defined genetic alterations is measured as a screen for potential anti-cancer activity. Selected strains with alterations in DNA damage repair or cell cycle control were exposed to compounds and growth inhibition was measured relative to vehicle treated controls. The strain used in this assay is cln2 rad14
Take `[N-]=[N+]=Nc1ccc2nc(N)nc(N)c2c1`: the growth inhibition is -33.9% (inactive). For `C=CCSCc1ccccc1` the value was 3.8% (inactive); for `Cc1ccc([N+](=O)[O-])cc1NC(=O)/C(=N/NC(=S)NN)C1SC(=S)NC1=O` (stereo not given), 20.9% (inactive). For `Cc1cc(C)c2c(c1)CC(C)(C)CC2=O` the value was 2.5% (inactive). For `CCOC(=O)CC(C#N)(C#N)CC(=O)OCC`, the growth inhibition was -0.1% (inactive). Turning to `Brc1ccccc1C#Cc1ccccc1Br`, the growth inhibition is -1.25% (inactive). For the compound `CCOC(=O)C(=O)/C(=C/N1C(=O)CC(=O)NC1=S)C(=O)OCC`, the growth inhibition was -13.9% (inactive).

Consider `CCCCCC(Br)C(Br)CC(Br)C(Br)CC(Br)C(Br)CCCCC(=O)O` (stereo not given), for which the growth inhibition was -31.9% (inactive). For `CC(C)=CCCC(C)CCOc1cccc(C)c1` (stereo not given) the value was -37.5% (inactive); for `O=C(/C(=C/c1ccccc1)c1ccccc1)N1c2ccccc2CC1c1c[nH]c2ccccc12` (stereo not given), 19.1% (inactive).

With `O=C1C2=C(C(=O)C3=C1C1CCC3C1)C1CCC2C1`, the growth inhibition is -15.2% (inactive). On to `C(/C=N/NC1=NCCN1)=N\NC1=NCCN1`, for which the growth inhibition was 2.85% (inactive). In the case of `N#CCCN1CCCC(=O)NC1=O`, the growth inhibition was -37.7% (inactive). Consider `O=C(C[n+]1cc(Br)cc2ccccc21)c1ccc(F)cc1`, for which the growth inhibition is 39.4% (inactive). For `Cc1ccc(S(=O)(=O)CCC#N)cc1` the value was -9.35% (inactive); for `CC1CC(OCCO)CC(C)(C)C1` (stereo not given), -8.8% (inactive). For the compound `Cc1[nH]c2ccccc2c1/C=C/c1c[nH]c2ccccc12`, the growth inhibition was 15.8% (inactive). In the case of `c1ccc(CC2=NCCO2)cc1` it was -33% (inactive).

For the compound `CCSC(=O)C(F)(F)F`, the growth inhibition is -1.2% (inactive). As to `C[n+]1c(SCC(=O)O)sc2ccccc21`, the growth inhibition is 14.9% (inactive) and 6.5% (inactive).

As for `O=C(OCC(OC(=O)c1ccccc1)C1OCOC2COCOC21)c1ccccc1` (stereo not given), the growth inhibition was -24.2% (inactive). Take `CCCc1ccc(C)c(Br)c1`: the growth inhibition was -9.95% (inactive). On to `Nc1c(F)c(F)c(N=Nc2ccccc2)c(F)c1F`, for which the growth inhibition is 7.05% (inactive).

Regarding `CC(=O)Nc1nnn(C)n1`, the growth inhibition is -39.5% (inactive). In the case of `CC(=O)NC(C(=O)O)C(C)C` (stereo not given), the growth inhibition is -4.2% (inactive).

Take `Cc1ccc(C(=O)CC(Sc2ccccc2N)c2c(Cl)cccc2Cl)c(C)c1` (stereo not given): the growth inhibition was -4.5% (inactive). For `CC(=O)NC(C)c1ccccc1` (stereo not given) the value was -11.9% (inactive). On to `CC12CC(O)C3C(CCC4CC(O)CCC43C)C1CCC2C(=O)CO` (stereo not given), for which the growth inhibition is 13.2% (inactive). For `Cc1ccc(S(=O)(=O)c2c3[nH]c4ccccc4nc3n3c2nc2ccccc23)cc1` the value was -87.3% (inactive); for `COC(=O)CN(CC(=O)NCCCBr)C1CCCCC1N(CC(=O)OC)CC(=O)OC` (stereo not given), -23% (inactive); for `N#C/C(=C\c1ccc2ccccc2c1)C(=O)c1ccccc1`, 17.8% (inactive). In the case of `Cc1ccc(C2=NN(c3ccccc3)C(c3ccccc3)C2NC2CCCCC2)cc1` (stereo not given), the growth inhibition is -27.4% (inactive).

`O=c1c2cc(O)ccc2n2nnc3ccc(NCCNCCO)c1c32`: the growth inhibition was 18.1% (inactive) and 16.9% (inactive). For the compound `CC(C)NCC(O)c1ccc(O)c(O)c1` (stereo not given), the growth inhibition is 14.7% (inactive) and -52% (inactive).

As to `CC(C)N1CCN(c2ccncc2S(=O)(=O)N2CCCC2)CC1`, the growth inhibition is -33.9% (inactive). For `Cn1c([N+](=O)[O-])cnc1CSc1nc(-c2ccccc2)no1`, the growth inhibition is -1.1% (inactive). For `O=C1NC(=S)N/C1=C\c1ccc(Cl)cc1` the value was -5.9% (inactive); for `COc1ccc(C=O)c(Cl)c1OC`, 6.55% (inactive). Regarding `CCN(CC)C(=S)SCC(=O)Nc1nc2c(s1)CCCC2`, the growth inhibition is 3.75% (inactive). As for `Oc1ccc2ccccc2c1/C=C/c1ccc2c(Br)cc(Br)c(O)c2n1`, the growth inhibition is 38% (inactive).
